# Compounds with a hit are over-represented: about 1.8% of the library has one in this group of screens.
# HDAC3 inh: HDAC3 deacetylase inhibitors, primary screen, biochemical, fluorescence, cell-free homogeneous | inhibition, % at 8.3 µM | recombinant HDAC3, fluorogenic peptide/trypsin coupled | Histone deacetylase 3 (Homo sapiens), O15379 | 320,000 tested, 0.15% active; in the data active means inhibition above about 26%, passing the limit was not always enough; inconclusive means no clear call, values can overlap the other calls
# Target sequence (O15379 whole entry, looked up): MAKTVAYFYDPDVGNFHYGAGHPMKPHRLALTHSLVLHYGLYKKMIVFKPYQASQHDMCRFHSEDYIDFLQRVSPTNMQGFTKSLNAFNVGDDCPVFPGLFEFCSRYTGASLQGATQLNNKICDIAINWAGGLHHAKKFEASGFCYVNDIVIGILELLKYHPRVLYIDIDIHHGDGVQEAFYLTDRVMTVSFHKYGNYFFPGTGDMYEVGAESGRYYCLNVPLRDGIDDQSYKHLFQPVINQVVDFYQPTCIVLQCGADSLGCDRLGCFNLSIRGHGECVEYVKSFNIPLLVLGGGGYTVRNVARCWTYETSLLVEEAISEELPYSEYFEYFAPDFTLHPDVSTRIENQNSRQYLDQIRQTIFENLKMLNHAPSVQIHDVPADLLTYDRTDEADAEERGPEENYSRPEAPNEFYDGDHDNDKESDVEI
# GRK2 inh: compounds blocking aptamer binding on GRK2 – biochemical, human GRK2, bead flow cytometry, HTS, primary screen | FAM-aptamer displacement from GRK2 | inhibition of aptamer binding, % at 10 µM | 330,000 tested, 0.59% active | AID 488847, 2010;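 active means inhibition of aptamer binding above 40%, roughly 3 SD of noise, on plates passing a quality check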;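 further: median bead fluorescence of bound FAM aptamer so fluorescent compounds give negative values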
# Neddyl block: inhibitors of cullin neddylation, primary screen, biochemical, TR-FRET, uHTS, NAE and Ubc12 | NEDD8-conjugating enzyme Ubc12 (Homo sapiens) + NEDD8-activating enzyme E1 regulatory … | 360,000 tested, 0.58% active | AID 651699, 2012 | inhibition, % at 25 µM; in the data active means inhibition above about 36%
# Cardio protect: cardioprotection against H2O2-induced cell death, primary screen, uHTS, H9c2 cells, ATPLite luminescence; H9c2 cardiomyocytes, H2O2 injury protection, 2 h; protection from H2O2 cell death, % at 20 µM; 360,000 tested, 0.63% active; AID 588492, 2011;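 active means compounds giving at least 50% protection of heart cells from peroxide-induced death in the single-dose screen, raw or plate-pattern-corrected value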;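 further: 0% = DMSO wells with peroxide and 100% = DMSO wells without peroxide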
# Active calls of the source: *; u = inconclusive; x = not tested or not shown.
SMILES,HDAC3 inh,GRK2 inh,Neddyl block,Cardio protect
O=C(O)c1nn(CCOc2ccc(Br)cc2)c(=O)c2ccccc12,5.0,2.0,-10.0,55.4*
O=C1NC(Cc2ccc(O)cc2)c2nc3ccc(F)cc3c(=O)n2-c2cc3ccccc3cc21 (stereo not drawn),x,x,-10.5,95.2*
CCCn1c(NC(=O)c2ccccc2)nc2ccccc21,-1.4,0.0,20.8,51.5*
CC(=O)c1c(C)[nH]c(C(=O)OCC(=O)Nc2ccc(Cl)cc2[N+](=O)[O-])c1C,-1.2,2.0,-27.0,-25.1
C[n+]1c2n(c3ccccc31)N=C(c1ccc(Cl)cc1)CS2,55.0*,1.0,-25.8,-11.2
Cc1ccc(S(=O)(=O)N(Cc2c(F)cccc2Cl)C(=O)N2CCN(C)CC2)cc1,2.3,0.0,7.9,1.4
CCN(CC)CCCNc1oc(/C=C/c2ccccc2)nc1C#N,-350.0,0.0,x,-2.5
CCOc1cccc(/C=N/NC(=S)Nc2cc(S(=O)(=O)N3CCOCC3)ccc2N2CCOCC2)c1O,1.3,1.0,x,54.5*
Cc1ccc(/C=C/C(=O)c2ccccc(=O)c2O)cc1C,12.3,2.0,1.9,75.4*
COc1ccc(OCC(O)Cn2c(Br)nc3c2c(=O)[nH]c(=O)n3C)cc1 (stereo not drawn),1.4,0.0,7.3,53.6*
COc1ccc(S(=O)(=O)N(CC(=O)N2CCN(C)CC2)c2ccc(C)cc2)cc1Br,x,x,-12.5,0.8
COc1cc([N+](=O)[O-])ccc1NC(=O)CN1CCN(C(=O)c2ccco2)CC1,7.5,2.0,-17.2,20.4
COc1cc2ccccc2cc1C(=O)Nc1sc2c(c1C(N)=O)CCN(C(C)C)C2,2.8,0.0,50.2*,-17.2
Cn1c(C(=O)N2CCCC(C(=O)NCc3cccs3)C2)cc2sccc21 (stereo not drawn),0.8,0.0,-18.5,3.0
COc1cccc(/C=N/NC(=O)c2cc(-c3ccccn3)nc3ccccc23)c1O,14.2,1.0,-35.8,57.6*
CCCCN(CC)CCNC(=O)c1cc2c(=O)n(C)c3ccccc3c2n1C,-17.0,0.0,36.9,6.3
CCCCn1c(NC(C)=O)c(C#N)c2nc3ccccc3nc21,-19.1,1.0,x,13.1
O=C(NNC(=S)NCc1ccccc1)c1ccc2c(c1)OCO2,-9.2,4.0,3.2,-0.6
Cc1nn(-c2ccccc2)c2c1C(c1ccc([N+](=O)[O-])cc1)N1C(=N2)C(=O)Nc2ccccc21 (stereo not drawn),6.4,11.0,-9.7,43.4
COc1cc(OC)cc(C(=O)NC(=S)NNC(=O)[C@H]2C[C@@H]2c2ccccc2)c1,4.9,0.0,57.8*,9.0
COc1nc(Nc2cccc([N+](=O)[O-])c2)nc(OC)n1,0.5,0.0,-10.9,-3.5
CNC(=O)c1cccc(NC(=O)c2cc(-c3ccccc3)nc3c2cnn3C(C)C)c1,18.8,0.0,-2.0,58.9*
Cc1nn(-c2ccccc2)c(C)c1-c1cc(C(=O)N/N=C/c2ccc(O)cc2)[nH]n1,13.7,4.0,16.4,56.5*
O=C(Nc1ccc2nc([C@@H]3O[C@H](CO)[C@@H](O)[C@H](O)[C@H]3O)[nH]c2c1)NC(c1ccccc1)c1ccccc1,x,x,2.7,0.9
Cc1ccc2cc3cc(C(=O)NCCCN4CCCC4)oc3nc2c1,-41.8,0.0,x,5.2
SMILES,HDAC3 inh,GRK2 inh,Neddyl block,Cardio protect
C=CC[C@H](CC(=O)N(CCO)Cc1ccccc1)C(=O)N[C@@H](COC(=O)[C@@H](CC=C)Cc1ccc(F)cc1)Cc1c[nH]c2ccccc12,38.9*,0.0,8.3,-13.7
O=C(Oc1ccc(N(Cc2cccs2)C2=NS(=O)(=O)c3ccccc32)cc1)c1ccccc1,68.6*,0.0,-28.4,-2.4
COc1ccc2[nH]c(=O)c(CN(Cc3nnnn3Cc3ccco3)C3CCCCC3)cc2c1,-3.1,5.0,22.6,43.6
O=c1nc(N/N=C/c2ccccn2)cn[nH]1,7.6,6.0,-17.2,55.3*
COc1cc2c(C#CCCCO)c(-c3ccc(C#N)cc3)oc(=O)c2cc1OC,-1.1,2.0,x,5.3
CCC1(CC)C(=O)NC(=O)NC1=S,x,x,-0.4,3.0
CCC(C)c1ccc(NC(=S)NCc2cccnc2)cc1 (stereo not drawn),-1.5,0.0,-0.5,-9.5
Cc1sc2nc(CSCC(=O)N(C)c3ccccc3)[nH]c(=O)c2c1C,2.0,4.0,8.5,65.5*
CC(=O)c1cccc(OCc2cc(C(=O)N(C)Cc3nccs3)no2)c1,x,x,-0.1,1.7
O=C(CC1C(=O)NCCN1Cc1ccccn1)NCCc1ccccc1F (stereo not drawn),0.9,5.0,2.4,-3.5
CC(C)Sc1nc2c(c(=O)[nH]c(=O)n2C)n1CC(O)COc1ccccc1 (stereo not drawn),6.2,0.0,-1.6,2.1
COc1cc(/C=N/NC(=O)c2cc(O)cc(O)c2)ccc1OC(=O)c1ccccc1,16.3,44.0*,-10.7,56.0*
O=c1[nH]c(SCc2n[nH]c(=S)n2-c2ccccc2)nc2ccccc12,5.6,3.0,2.8,22.5
COc1ccc(C2=Nn3c([n+](C)c4ccccc43)SC2)cc1,31.2*,0.0,-26.8,-18.5
O=C(Cc1ccc(O)cc1)NC1CCCCCC1,-2.9,0.0,0.2,5.2
O=C(c1cc2nc(-c3ccco3)cc(C(F)(F)F)n2n1)N1CCCCCC1,3.2,3.0,55.7*,-3.3
CC(=O)C1=C(O)C(=O)N(Cc2ccccc2)C1c1ccc([N+](=O)[O-])cc1 (stereo not drawn),7.0,5.0,-23.5,2.4
COCCNC(=O)COC(=O)c1ccc(OCC(=O)Nc2ccccc2OC)c(OC)c1,-8.6,0.0,-1.3,56.3*
CCOc1ccccc1C(=O)NCC(=O)NNC(=O)CN(C)S(=O)(=O)c1ccc(Cl)cc1,4.8,0.0,0.7,-12.5
Cc1cccc(NC(=O)c2cc(Cl)nc3ccccc23)n1,8.3,0.0,-5.8,8.7
COc1ccc(CNC(=O)CSc2nnc3c(Cl)cc(C(F)(F)F)cn23)cc1OC,-5.4,1.0,5.3,-7.8
C=CCC[C@@H](Cc1ccc(F)cc1)C(=O)OC[C@@H]1CCCN1C(=O)[C@@H](CC=C)CC(=O)N(CCO)Cc1ccccc1,28.2*,6.0,-21.9,1.6
CCn1c(=O)cc(OCC(=O)Nc2ccccc2C#N)c2ccccc21,-5.8,3.0,-8.7,59.6*
COc1ccccc1-c1nnc(SCC(=O)NC2CCCCC2)n1C,1.9,0.0,-5.0,-2.4
Cc1ccc(-n2nc(C(=O)NCc3ccco3)c3c4ccccc4n(C)c3c2=O)cc1,-4.1,0.0,26.9,7.6
CC(=O)NC(c1cc(F)c2cccnc2c1O)C1CC1 (stereo not drawn),5.0,3.0,-4.0,55.3*
O=C(CN1C(=O)NC2(CCCC2)C1=O)Oc1ccc2ccc(=O)oc2c1,-162.4,0.0,x,9.2
CCOCCCNC(=O)c1ccc2nc(-c3ccc(OC)c(OC)c3)c(-c3ccc(OC)c(OC)c3)nc2c1,4.1,2.0,12.5,50.1*

# From PubChem
